Molecules are shown by their SMILES. Active and inactive are the calls of the source. Rule for the calls: active = hit-call score of the fitted dose curve at least 0.9, where 1 is the maximum; inactive = score below 0.9.

The nature of assay [1]: APR_HepG2_CellCycleArrest_24hr: Apredica 24-hour HepG2 Assay for Cell Cycle Arrest (AID 2282905).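 Note: cell cycle arrest scored as ratio of 2N to 4N nuclear DNA content.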 The settings on record: imaging, actives raise or lower the signal. The gist of the method: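 Step one: dose HepG2 with test compounds, 0.39–200 uM, 0.5% DMSO, 24 hr. Step two: fix, permeabilize, stain nuclei with Hoechst 33342. Step three: image six fields per well at 20x, quantify DNA content, fit bidirectionally relative to DMSO.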

Assay [2] in a line: APR_HepG2_CellLoss_24hr: Apredica 24-hour HepG2 Assay for Cell Loss (AID 2282908).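 For AC50: fit in both directions so a hit may be cell loss or gain.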 The settings on record: high-content imaging. The gist of the method: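 Duplicate wells received compound at ten concentrations (0.39–200 uM; final DMSO 0.5% v/v). After fixation with formaldehyde, nuclei stained with Hoechst 33342 were imaged at 20x. Loss or gain of cell count was fitted relative to DMSO controls.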

Assay [3] can be described thus: APR_HepG2_MicrotubuleCSK_24hr: Apredica 24-hour HepG2 Assay for Microtubule CSK Stabilty (AID 2282909). The settings on record: HepG2 microtubule cytoskeleton imaging, actives raise or lower the signal. The gist of the method: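 Microtubule stability is scored from tubulin immunofluorescence in fixed HepG2 cells imaged at 20x. Cells receive ten compound concentrations up to 200 uM for 24 h; taxol and DMSO serve as positive and negative controls.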

The nature of assay [4]: APR_HepG2_MitoMembPot_24hr: Apredica 24-hour HepG2 Assay for Mitochondrial Membrane Potential (AID 2282911). Conditions: imaging, actives raise or lower the signal. The gist of the method: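 Human hepatoma HepG2 cultures received ten compound concentrations up to 200 uM for 24 hr. Membrane-potential dye signal, captured by automated fluorescence microscopy, was scored for gain or loss against DMSO controls.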

Assay [5] is described as follows: APR_HepG2_MitoMass_24hr: Apredica 24-hour HepG2 Assay for Mitochondrial Mass (AID 2282912). Conditions: high-content imaging, actives raise or lower the signal. The gist of the method:
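Readout: fluorescence of MitoTracker Red CMXRos (250 nM, added 30 min pre-fixation) in fixed HepG2 cells imaged by HCS. Exposure lasted 24 hr at 0.39–200 uM; increases and decreases were both fitted relative to DMSO.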

Assay [6] can be described thus: APR_HepG2_p53Act_24hr: Apredica 24-hour HepG2 Assay for p53 Activation (AID 2282913).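 Note: p53 protein immunofluorescence averaged per cell in HepG2 with Hoechst nuclei.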 Conditions: high-content imaging, actives raise or lower the signal. The gist of the method: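 Automated fluorescence imaging quantifies p53 immunostaining in HepG2 cells after a 24 hr exposure (0.39–200 uM, duplicate, 0.5% DMSO). Nuclei are located by Hoechst 33342 staining.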
Assay [7] can be described thus: APR_HepG2_CellCycleArrest_72hr: Apredica 72-hour HepG2 Assay for Cell Cycle Arrest (AID 2282914). Conditions: high-content imaging, actives raise or lower the signal. The method in brief:
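Cell cycle arrest in HepG2 was scored from nuclear DNA content after 72 hr compound treatment (0.39–200 uM). Activity, either gain or loss, was fitted against the DMSO baseline.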

The nature of assay [8]: APR_HepG2_CellLoss_72hr: Apredica 72-hour HepG2 Assay for Cell Loss (AID 2282915). The settings on record: high-content imaging. The gist of the method: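 HepG2 cells were exposed for 72 hr to compounds at 0.39–200 uM (ten concentrations, duplicate) in 0.5% v/v final DMSO. Nuclei were stained with Hoechst 33342 after 3.7% formaldehyde fixation, imaged at 20x, and counted; fits bidirectional versus DMSO.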

The nature of assay [9]: APR_HepG2_MitoticArrest_24hr: Apredica 24-hour HepG2 Assay for Mitotic Arrest (AID 2282910). Conditions: high-content imaging, actives raise or lower the signal. The method in brief:
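Treatment lasted 24 hr in the human HepG2 line at 0.39–200 uM, solvent held at 0.5% DMSO. Fixed cells were stained with Hoechst 33342 and anti-phospho-histone H3, imaged at 20x, and analysed by gain- or loss-of-signal fitting against DMSO.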

On to `Cc1ccc(C(C)(C)C)c(O)c1`, for which the compound was classed as inactive in assay [1]. The concentration at half-maximal activity (AC50) is 108 µM (active) in [2]; 113 µM (active) in assay [3]; 122 µM (active) in assay [4]; 107 µM (active) in assay [5]; 110 µM (active) in assay [6]; 110 µM (active) in [7]. Besides, the half-maximal activity concentration (AC50) in assay [8] was 145 µM (active).

Consider `O=C(O)CN(CC(=O)O)CC(=O)O`, for which the compound was classed as inactive in assay [1], in assay [3], in assay [9], in assay [4], in assay [5] and in assay [6]. Moreover, the compound was called inactive in [7] and in [8].

Turning to `CSc1ccc(Oc2ccc(S(N)(=O)=O)cc2CN(C)C)cc1C`, the compound was classed as inactive in [1] and in assay [3]. Further, the AC50 in assay [2] is 131 µM (active); in [4], 100 µM (active); in assay [5], 100 µM (active); in assay [8], 108 µM (active).

Regarding `NC(=Nc1ccccc1)Nc1ccccc1`, the half-maximal activity concentration (AC50) in [1] is 8.86 µM (active); in assay [8], 18.1 µM (active). The call in [3], in assay [4], in assay [5] and in [6] was inactive.

As for `O=C(NS(=O)(=O)/C=C/c1cccs1)c1ccc(F)cc1Br`, the outcome in assay [1], in assay [3], in assay [4] and in assay [5] was inactive. In [8], the AC50 was 80.8 µM (active).

On to `CCCCC(CC)COP(=O)(OCC(CC)CCCC)OCC(CC)CCCC` (stereo unspecified), for which the result in assay [1], in [3], in assay [4] and in [5] was inactive. The AC50 in [9] was 48.2 µM (active); in [6], 71.1 µM (active); in assay [8], 37.3 µM (active).

On to `CCCCC(CC)COC(=O)CCCCCCCC(=O)OCC(CC)CCCC` (stereo unspecified), for which the compound was called inactive in [1], in assay [3], in assay [4], in assay [5], in assay [6] and in [8].

Regarding `CC(COCC(C)OC(=O)c1ccccc1)OC(=O)c1ccccc1` (stereo unspecified), the call in [1], in [2], in assay [3], in assay [9], in [4] and in [5] was inactive. Moreover, the compound was called inactive in assay [8].

Regarding `CC(=O)OCC(COC(C)=O)OC(C)=O`, the compound was classed as inactive in [1], in assay [3], in assay [9], in [4], in assay [5] and in [7]. Besides, the call in assay [8] was inactive.

Take `C=CCc1ccc(OC)c(OC)c1`: the call in assay [1], in assay [3], in [9], in assay [4], in assay [5] and in [6] was inactive. Also, the result in assay [7] and in assay [8] was inactive.

`S=c1[nH]c2ccccc2s1`: the compound was classed as inactive in assay [1], in assay [3], in assay [9], in assay [5], in assay [6] and in assay [7]. For the same compound, in [8], the compound was called inactive. Also, the AC50 in assay [4] was 86.5 µM (active).

For the compound `Cc1c(C)c2c(c(C)c1O)CCC(C)(COc1ccc(CC3SC(=O)NC3=O)cc1)O2` (stereo unspecified), the AC50 was 75.7 µM (active) in [1]; 88.2 µM (active) in assay [2]; 122 µM (active) in assay [3]; 96.5 µM (active) in [4]; 83.8 µM (active) in assay [8]. In addition, the outcome in assay [5] and in assay [6] was inactive.

For the compound `CC(C)OC(=O)C(C)(C)Oc1ccc(C(=O)c2ccc(Cl)cc2)cc1`, the call in assay [1], in [3], in [4] and in assay [5] was inactive. The values for the AC50 in assay [7] and in [8] were 100 µM (active) and 103 µM (active), respectively.

On to `O=C1NC(=O)C(c2ccccc2)(c2ccccc2)N1`, for which the call in assay [1], in [3], in assay [4], in [5] and in assay [8] was inactive.

In the case of `CC(C)c1cccc(C(C)C)c1`, the compound was called inactive in assay [1], in assay [3], in assay [9], in [4], in assay [5] and in [8].

Regarding `COc1ccc(C(=O)Nc2nc3ccccc3c(NCc3ccccc3)c2C#N)cc1`, the result in assay [1], in assay [3], in [9] and in [7] was inactive. The AC50 is 43.4 µM (active) in assay [4], 159 µM (active) in [5], 160 µM (active) in assay [6] and 45.3 µM (active) in assay [8].

For `CCCCCCCCCC[N+](C)(C)[O-]`, the compound was called inactive in [1], in assay [3], in assay [4], in assay [5], in assay [6] and in [7]. In addition, the AC50 was 109 µM (active) in [2] and 140 µM (active) in assay [8].

As to `CC(=O)O`, the concentration at half-maximal activity (AC50) in assay [1] was 97 µM (active); in assay [2], 112 µM (active); in [7], 0.16 µM (active); in assay [8], 49.4 µM (active). Further, the result in assay [3], in [4] and in assay [5] was inactive.

For `Cc1cc(SC2=C(O)C[C@@](CCc3ccc(N)cc3)(C(C)C)OC2=O)c(C(C)(C)C)cc1CO`, the compound was called inactive in assay [1], in assay [2], in [3], in assay [5], in [6] and in assay [8]. For the same compound, in assay [4], the AC50 was 0.0797 µM (active).

`CO[C@@H]1COCC[C@@H]1N[C@@H]1CC[C@@](C(=O)N2CCc3ncc(C(F)(F)F)cc3C2)(C(C)C)C1`: the compound was classed as inactive in assay [1], in [3], in [4], in assay [5], in assay [6] and in assay [7]. Besides, in [8], the call was inactive.

Consider `c1ccc2occc2c1`, for which the compound was classed as inactive in assay [1], in assay [3], in [9], in assay [4], in assay [5] and in [6]. In addition, the outcome in assay [7] and in [8] was inactive.

Turning to `CCOCCOCCO`, the compound was classed as inactive in assay [1], in [2], in [3], in [4], in assay [5] and in assay [6]. Further, the outcome in assay [8] was inactive.

Consider `CN(C)CCCN1c2ccccc2Sc2ccc(Cl)cc21`, for which the compound was called inactive in [1], in assay [3] and in assay [4]. For the same compound, the half-maximal activity concentration (AC50) was 35 µM (active) in [2], 31 µM (active) in [5], 28.5 µM (active) in assay [6] and 33.9 µM (active) in assay [8].

On to `C/C=C/c1ccc(OC)cc1`, for which the result in assay [1], in assay [3], in assay [9], in [4], in assay [5] and in assay [7] was inactive. In assay [8], the outcome was inactive.
